Common to all, as to details: mRNA level, 48 h; actives raise or lower the signal
Read-out in experiment [1]: Glutamate-cysteine ligase catalytic (GCLC), GCLC (gene 2729)
Description: LTEA_HepaRG_GCLC: Life Technologies and Expression Analysis (LTEA) Assay for Glutamate-cysteine ligase catalytic (GCLC) using HepaRG (AID 2283498). In short, it runs like this:
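Differentiated human HepaRG cells, plated 48 h then switched to serum-free induction medium, were exposed in duplicate for 48 h to 8 half-log concentrations topping at 100 uM in 0.5% DMSO. GCLC mRNA was quantified by qRT-PCR against ACTB, GAPDH and POLR2A.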

Read-out in experiment [2]: growth arrest and DNA damage 45 (GADD45G), GADD45G (gene 10912)
Nature of the experiment: LTEA_HepaRG_GADD45G: Life Technologies and Expression Analysis (LTEA) Assay for growth arrest and DNA damage 45 (GADD45G) using HepaRG (AID 2283499). In short, it runs like this:
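Human hepatic HepaRG line treated 48 h with chemicals (eight concentrations, half-log steps from 100 uM); transcript induction or repression of GADD45G scored by qRT-PCR versus DMSO vehicle.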

Read-out in experiment [3]: Glutamate-cysteine ligase regulatory (GCLM), GCLM (gene 2730)
Description: LTEA_HepaRG_GCLM: Life Technologies and Expression Analysis (LTEA) Assay for Glutamate-cysteine ligase regulatory (GCLM) using HepaRG (AID 2283500). In short, it runs like this: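 Differentiated human HepaRG cells exposed 48 h in serum-free induction medium to 8-point half-log concentrations (top 100 uM, 0.5% DMSO), in duplicate. GCLM mRNA quantified by qRT-PCR, normalized to ACTB, GAPDH, POLR2A; bidirectional fitting versus DMSO.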

Read-out in experiment [4]: Glutathione S-transferase M3 (GSTM3), GSTM3 (gene 2947)
Description: LTEA_HepaRG_GSTM3: Life Technologies and Expression Analysis (LTEA) Assay for Glutathione S-transferase M3 (GSTM3) using HepaRG (AID 2283501). The essentials: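 Changes in GSTM3 expression, an oxidative-stress marker, were scored by bidirectional curve fitting against 0.5% DMSO vehicle. Human HepaRG cultures received chemicals for 48 h in duplicate, highest concentration 100 uM with half-log dilutions.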

Read-out in experiment [5]: Heat shock 70 kDa protein 1 (HSPA1A), gene 3303
Description: LTEA_HepaRG_HSPA1A: Life Technologies and Expression Analysis (LTEA) Assay for Heat shock 70 kDa protein 1 (HSPA1A) using HepaRG (AID 2283502). The essentials: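 Differentiated human HepaRG cells in serum-free induction medium were exposed in duplicate for 48 h to eight concentrations (top 100 uM, half-log steps, 0.5% DMSO). HSPA1A mRNA was quantified by qRT-PCR, normalized to ACTB, GAPDH and POLR2A, and fitted bidirectionally against DMSO.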

Read-out in experiment [6]: Hypoxia-inducible factor 1-alpha (Homo sapiens) (UniProt Q16665)
Description: LTEA_HepaRG_HIF1A: Life Technologies and Expression Analysis (LTEA) Assay for Hypoxia-inducible factor 1 (HIF1A) Trancription factor using HepaRG (AID 2283503). The essentials:
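HepaRG, 48 h exposure, 8-pt half-log series from 100 uM, 0.5% DMSO vehicle, duplicates. Readout: HIF1A transcript by qRT-PCR (Fluidigm array), housekeeping-normalised. Bidirectional curve fit vs DMSO baseline.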

Read-out in another experiment: HGF (gene 3082)
Nature of the experiment: LTEA_HepaRG_HGF: Life Technologies and Expression Analysis (LTEA) Assay for Hepatocyte Growth Facto (HGF) using HepaRG (AID 2283505). In short, it runs like this:
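Gain or loss of HGF mRNA in human HepaRG liver cells after 48 h chemical exposure; eight concentrations up to 100 uM with 0.5% DMSO vehicle, quantified by TaqMan qRT-PCR.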

Read-out in experiment [7]: Insulin Like Growth Factor 1 (IGF1), IGF1 (gene 3479)
Nature of the experiment: LTEA_HepaRG_IGF1: Life Technologies and Expression Analysis (LTEA) Assay for Insulin Like Growth Factor 1 (IGF1) using HepaRG (AID 2283506). The essentials:
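Differentiated human HepaRG cells were dosed for 48 h in serum-free induction medium with 0.5% DMSO, eight half-log concentrations up to 100 uM, in duplicate. IGF1 mRNA was quantified by qRT-PCR normalized to ACTB, GAPDH, POLR2A; bidirectional fitting versus DMSO.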

Read-out in experiment [8]: Interleukin 6 (IL6), IL6 (gene 3569)
Nature of the experiment: LTEA_HepaRG_IL6: Life Technologies and Expression Analysis (LTEA) Assay for Interleukin 6 (IL6) using HepaRG (AID 2283509). In short, it runs like this:
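Differentiated human HepaRG cells, plated 48 h then switched to serum-free induction medium, were exposed in duplicate for 48 h to eight half-log concentrations up to 100 uM in 0.5% DMSO. IL6 mRNA measured by qRT-PCR, normalized to ACTB/GAPDH/POLR2A.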

Read-out in experiment [9]: Interleukin 6 Receptor (IL6R), IL6R (gene 3570)
Description: LTEA_HepaRG_IL6R: Life Technologies and Expression Analysis (LTEA) Assay for Interleukin 6 Receptor (IL6R) using HepaRG (AID 2283510).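 As to AC50: TaqMan qRT-PCR signal normalized to ACTB GAPDH and POLR2A housekeeping genes.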 In short, it runs like this: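 Differentiated human HepaRG cells, plated 48 h then switched to serum-free induction medium, were dosed in duplicate for 48 h at eight half-log concentrations up to 100 uM in 0.5% DMSO. IL6R mRNA quantified by qRT-PCR, normalized to ACTB/GAPDH/POLR2A; bidirectional fit versus DMSO.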

Read-out in experiment [10]: Potassium channel subfamily K member 1 (KCNK1), KCNK1 (gene 3775)
Description: LTEA_HepaRG_KCNK1: Life Technologies and Expression Analysis (LTEA) Assay for Potassium channel subfamily K member 1 (KCNK1) using HepaRG (AID 2283511). The essentials: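 Differentiated human HepaRG cells in serum-free induction medium were exposed in duplicate for 48 h to 8 half-log concentrations up to 100 uM in 0.5% DMSO. KCNK1 mRNA was measured by TaqMan qRT-PCR, normalized to ACTB, GAPDH and POLR2A, and fitted bidirectionally versus DMSO.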

Read-out in experiment [11]: Keratin 19 (KRT19), KRT19 (gene 3880)
Nature of the experiment: LTEA_HepaRG_KRT19: Life Technologies and Expression Analysis (LTEA) Assay for Keratin 19 (KRT19) using HepaRG (AID 2283512). The essentials:
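Gene-expression endpoint in the human liver line HepaRG after 48 h exposure to up to 100 uM test chemical with 0.5% DMSO vehicle; KRT19 mRNA by qRT-PCR, analyzed bidirectionally versus DMSO.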

Read-out in experiment [12]: JUN Transcription Factor, JUN (gene 3725)
Description: LTEA_HepaRG_JUN: Life Technologies and Expression Analysis (LTEA) Assay for JUN Transcription Factor using HepaRG (AID 2283513). In short, it runs like this: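 Differentiated HepaRG cells were exposed to chemicals for 48 h in serum-free induction medium, 8 concentrations from 100 uM in half-log steps, 0.5% DMSO vehicle, in duplicate. JUN mRNA was quantified by TaqMan qRT-PCR, normalized to ACTB, GAPDH, POLR2A.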

Read-out in experiment [13]: Lipase C (LIPC), LIPC (gene 3990)
Description: LTEA_HepaRG_LIPC: Life Technologies and Expression Analysis (LTEA) Assay for Lipase C (LIPC) using HepaRG (AID 2283514). In short, it runs like this: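 Differentiated human HepaRG cells in serum-free induction medium were exposed in duplicate for 48 h to eight concentrations (top 100 uM, half-log steps, 0.5% DMSO). LIPC mRNA was quantified by TaqMan qRT-PCR, normalized to ACTB, GAPDH and POLR2A, with bidirectional fitting versus DMSO.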

Read-out in experiment [14]: Lipoprotein lipase (LPL), LPL (gene 4023)
Nature of the experiment: LTEA_HepaRG_LPL: Life Technologies and Expression Analysis (LTEA) Assay for Lipoprotein lipase (LPL) using HepaRG (AID 2283515). The essentials: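 Differentiated human HepaRG cells in serum-free induction medium were exposed in duplicate for 48 h to eight half-log concentrations (top 100 uM) in 0.5% DMSO. LPL mRNA was quantified by TaqMan qRT-PCR, normalized to ACTB, GAPDH and POLR2A.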

Read-out in experiment [15]: MicroRNA 122 (MIR122), gene 406906
Nature of the experiment: LTEA_HepaRG_MIR122: Life Technologies and Expression Analysis (LTEA) Assay for MicroRNA 122 (MIR122) using HepaRG (AID 2283516). Also: the transcript read is the microRNA miR-122. The essentials: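 Differentiated human HepaRG cells were exposed 48 h in serum-free induction medium to eight half-log concentrations (top 100 uM, 0.5% DMSO). Transcript level was measured by TaqMan qRT-PCR, normalized to ACTB, GAPDH and POLR2A, and fitted bidirectionally versus DMSO.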

Read-out in experiment [16]: 3-Hydroxy-3-Methylglutaryl-CoA Synthase 2 (HMGCS2), HMGCS2 (gene 3158)
Description: LTEA_HepaRG_HMGCS2: Life Technologies and Expression Analysis (LTEA) Assay for 3-Hydroxy-3-Methylglutaryl-CoA Synthase 2 (HMGCS2) using HepaRG (AID 2283504). The essentials: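 Expression of HMGCS2 in human HepaRG liver cells is measured by qRT-PCR 48 h after dosing (highest 100 uM, half-log series, 0.5% DMSO). Values come from bidirectional concentration-response fitting with DMSO as baseline.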

Read-out in experiment [17]: matrix metalloproteinase-10 (MMP10), MMP10 (gene 4319)
Nature of the experiment: LTEA_HepaRG_MMP10: Life Technologies and Expression Analysis (LTEA) Assay for matrix metalloproteinase-10 (MMP10) using HepaRG (AID 2283517). In short, it runs like this:
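HepaRG, collagen I, ~100,000 cells/well; serum-free induction medium; 48 h exposure, duplicate, 8-pt half-log to 100 uM, 0.5% DMSO. Readout: TaqMan qRT-PCR, normalized to ACTB/GAPDH/POLR2A; bidirectional fit vs DMSO.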

Read-out in experiment [18]: Insulin-like growth factor-binding protein 1 (IGFBP1), IGFBP1 (gene 3484)
Description: LTEA_HepaRG_IGFBP1: Life Technologies and Expression Analysis (LTEA) Assay for Insulin-like growth factor-binding protein 1 (IGFBP1) using HepaRG (AID 2283508). In short, it runs like this: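 mRNA induction or loss was quantified by qRT-PCR after 48 h chemical exposure of human HepaRG cells, with 0.5% DMSO as vehicle and baseline. Concentration-response over eight points up to 100 uM.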

Active and inactive are the calls of the source. The calls were made as follows: active = hit-call score of the fitted dose curve at least 0.9, where 1 is the maximum; inactive = score below 0.9.

Sequence of Hypoxia-inducible factor 1-alpha (Homo sapiens) (Q16665 whole entry, looked up): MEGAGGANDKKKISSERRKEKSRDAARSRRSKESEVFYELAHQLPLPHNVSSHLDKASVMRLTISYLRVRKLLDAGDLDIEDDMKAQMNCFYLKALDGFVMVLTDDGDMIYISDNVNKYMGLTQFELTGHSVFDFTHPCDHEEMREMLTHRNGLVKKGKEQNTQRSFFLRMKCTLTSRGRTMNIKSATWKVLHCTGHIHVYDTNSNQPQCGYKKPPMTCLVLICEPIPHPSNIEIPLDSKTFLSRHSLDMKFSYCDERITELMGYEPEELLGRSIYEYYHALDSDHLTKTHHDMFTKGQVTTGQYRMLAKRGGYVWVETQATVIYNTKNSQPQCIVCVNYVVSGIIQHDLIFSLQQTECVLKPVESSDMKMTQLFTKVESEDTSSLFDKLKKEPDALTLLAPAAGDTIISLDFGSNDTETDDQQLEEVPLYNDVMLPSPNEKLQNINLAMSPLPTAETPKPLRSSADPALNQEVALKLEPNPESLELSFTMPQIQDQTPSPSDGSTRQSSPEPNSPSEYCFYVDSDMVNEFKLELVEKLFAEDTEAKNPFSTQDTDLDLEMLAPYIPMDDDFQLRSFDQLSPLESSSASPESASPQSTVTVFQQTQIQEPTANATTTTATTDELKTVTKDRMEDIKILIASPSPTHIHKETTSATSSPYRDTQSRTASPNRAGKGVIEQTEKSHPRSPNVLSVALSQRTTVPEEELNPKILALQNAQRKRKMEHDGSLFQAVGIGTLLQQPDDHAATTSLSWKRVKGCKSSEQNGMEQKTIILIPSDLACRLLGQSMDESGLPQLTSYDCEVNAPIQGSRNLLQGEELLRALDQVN

In the case of `N[C@@H](Cc1c[nH]c2ccccc12)C(=O)O`, the outcome in experiment [1], in experiment [2], in experiment [3], in [4], in [5] and in [6] was inactive. Besides, the call (with HGF (gene 3082); in experiment [7]; in [8]; in experiment [9]; in experiment [10]; in experiment [11]) was inactive. In addition, the outcome in [12], in [13], in [14] and in experiment [15] was inactive.

For the compound `COC(=O)[C@H]1[C@H]2C[C@@H]3c4[nH]c5cc(OC)ccc5c4CCN3C[C@H]2C[C@@H](OC(=O)c2cc(OC)c(OC)c(OC)c2)[C@@H]1OC`, the outcome (in [1]; in [3]; with HGF (gene 3082); in experiment [10]; in experiment [11]; in experiment [14]) was inactive. The AC50 is 24.6 µM (active) in experiment [2]; 42.2 µM (active) in experiment [4]; 42.2 µM (active) in [5]; 57.8 µM (active) in [16]; 54.4 µM (active) in [7]; 29.1 µM (active) in experiment [8]. Also, the AC50 is 42.2 µM (active) in experiment [9]; 8.38 µM (active) in [12]; 49.4 µM (active) in [13]; 55 µM (active) in [15]; 25.3 µM (active) in experiment [17].

In the case of `C#CC(O)C(CC)CCCC` (stereo not drawn), the call in experiment [1], in experiment [2], in experiment [3], in experiment [4], in experiment [5] and in experiment [6] was inactive. Also, the outcome (in the experiment with HGF (gene 3082); in experiment [7]; in experiment [8]; in experiment [9]; in experiment [10]; in experiment [11]) was inactive. Further, the call in experiment [12], in experiment [13], in experiment [14], in [15] and in experiment [17] was inactive.

On to `COc1ccc(OC(F)(F)F)cc1CN[C@H]1CCCN[C@H]1c1ccccc1`, for which the AC50 in experiment [1] was 90.1 µM (active); in experiment [5], 73.3 µM (active); in experiment [18] it was 71.7 µM (active); in experiment [8], 82.9 µM (active); in [10] it was 79.1 µM (active); in [12] it was 78.9 µM (active). For the same compound, the AC50 was 82.9 µM (active) in experiment [14] and 75.8 µM (active) in experiment [17]. In addition, the result (in experiment [2]; in [3]; in experiment [4]; in experiment [6]; in the experiment with HGF (gene 3082); in experiment [7]) was inactive. Besides, the compound was called inactive in [9], in experiment [11], in experiment [13] and in experiment [15].

The term AC50 denotes the concentration at which the activity in the assay is half-maximal.

For the origin of these results see PubChem BioAssay (EPA / NIEHS).
